SMILES strings stand for the structures. Where “and” joins values, the source holds several entries; their conditions need not be identical. Equal values may be shown once. Records with an inconclusive call do not appear. More than one record can exist for a structure, and the calls need not agree. Calls of active or inactive are those of the source. Calls follow the shape of the dose curve; as a rule, active = well fitted curve in the direction sought with a large enough effect in the repeat runs; inconclusive = weak or mixed curves; inactive = no such curve, though single readings can be large; an effect the other way counts as inactive or inconclusive.

These results are taken from PubChem BioAssay (Tox21).

A short description of test [1]: Caspase-3/7 induction in HepG2 cells by small molecules, qHTS assay (AID 1346978). Also: nearly all actives have a fitted effect of over 15% in size. Also: potency is read from the fitted curve at half-maximal effect. The procedure, abridged:
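Wild-type HepG2 cells (2,000/well) were settled 5 h at 37 C, 5% CO2, then exposed to compounds in DMSO for 17 h. Caspase-3/7 activity was read by luminescence 30 min after adding Caspase-Glo 3/7 reagent at room temperature.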

Test [2] can be described thus: Caspase-3/7 induction in CHO-K1 cells by small molecules, qHTS cell viability counter screen (AID 1346979). Also: nearly all actives have a fitted effect of over 35% in size. Also: potency is read from the fitted curve at half-maximal effect. Put shortly: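 Cytotoxicity counter screen: CellTiter-Fluor added to compound-treated wild-type CHO-K1 cells at 16 h (37C, 5% CO2), fluorescence measured 1 h later; same wells as caspase-3/7 measurement.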
On the technique in general: Quantitative high-throughput screening tests each substance at several concentrations.

Test [3] is described as follows: Caspase-3/7 induction in CHO-K1 cells by small molecules, qHTS assay (AID 1346980). Also: nearly all actives have a fitted effect of over 15% in size. The procedure, abridged: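 Wild-type cells were seeded at 1,500 per well and settled 5 hr at 37 C, 5% CO2, then exposed to DMSO-dissolved compounds for 17 hr. Caspase-Glo 3/7 reagent was added, and luminescence was read after 30min at room temperature.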
Test [4] addresses Nuclear receptor subfamily 1 group I member 2 (Homo sapiens) (UniProt O75469). Description: Human pregnane X receptor (PXR) small molecule agonists, qHTS assay (AID 1346982). Also: nearly all actives have a fitted effect of over 35% in size. Also: potency is read from the fitted curve at half-maximal effect. The procedure, abridged: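 After plating in 5% charcoal-stripped FBS and a 5 hr rest, PXR-Luc HepG2 cells received compounds in DMSO. Following 24 hr at 37 C, ONE-Glo was added and light output read.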
In test [5] the target is Nuclear receptor subfamily 1 group I member 2 (Rattus norvegicus) (UniProt Q9R1A7). Nature of the test: Rat pregnane X receptor (rPXR) activation by small molecules, qHTS assay (AID 1346983). Also: nearly all actives have a fitted effect of over 20% in size. The conditions noted are these: rPXR luciferase reporter cells, One-Glo luminescence, 24 h; max activation: stronger effect = higher value. Put shortly:
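Cell-based rPXR luciferase reporter assay, 2,000 cells per well, rested 5hr at 37 C before compound addition in DMSO, then 24 hr at 37 C. One-Glo reagent was added and luminescence read after 30 min at room temperature.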

Test [6] deals with Nuclear receptor subfamily 1 group I member 2 (Homo sapiens) (UniProt O75469). Description: CYP3A4 induction through human pregnane X receptor (PXR) by small molecules, qHTS assay (AID 1346984). Also: nearly all actives have a fitted effect of over 40% in size. Also: potency is read from the fitted curve at half-maximal effect. The procedure, abridged:
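Human PXR activation is tracked via CYP3A4 promoter-luciferase in DPX-2 (HepG2) cells. Compounds treat cells for 24hr at 37C, and luminescence is read after One-Glo.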

Test [7] has the same target. Description: Human pregnane X receptor (PXR) activation by small molecules, qHTS assay (AID 1346985). Also: nearly all actives have a fitted effect of over 40% in size. Put shortly:
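DPX-2 cells (HepG2 co-transfected with a PXR response element and a CYP3A4-promoter luciferase construct) were seeded at 2,000 per well, rested 5 hr at 37C, then exposed to DMSO-dissolved compounds for 24 hr. Activation was read as luciferase luminescence.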

Test [8] addresses Cytochrome P450 2D6 (Homo sapiens) (UniProt P10635). Nature of the test: Cytochrome P450 Family 2 Subfamily D Member 6 (CYP2D6) small molecule antagonists: luciferase reporter qHTS assay (AID 1671196). Also: nearly all actives have a fitted effect of over 50% in size. Also: potency is read from the fitted curve at half-maximal effect. The procedure, abridged:
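Quantitative HTS of Tox21 chemicals against CYP2D6 using a luminescent proluciferin substrate. After NADPH addition, 1 h room-temperature reaction; luminescence recorded 20 min post detection reagent.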

Test [9] deals with Cytochrome P450 2C19 (Homo sapiens) (UniProt P33261). Nature of the test: Cytochrome P450 Family 2 Subfamily C Member 19 (CYP2C19) small molecule antagonists: luciferase reporter qHTS assay (AID 1671197). Also: nearly all actives have a fitted effect of over 65% in size. Also: potency is read from the fitted curve at half-maximal effect. Put shortly:
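Enzyme-substrate mix with proluciferin substrate (P450-Glo CYP2C19 system) preincubated with compounds 10 min at room temperature; NADPH regeneration solution added, 37C for 1 h; detection reagent stops reaction, luminescence read after 20 min. Ketoconazole positive control.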

The nature of test [10]: Caspase-3/7 induction in HepG2 cells by small molecules, qHTS cell viability counter screen (AID 1346981). Also: series mostly up to about 92 µM; nearly all actives have a fitted effect of over 30% in size. Put shortly: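 The parent HepG2 line is plated at 2,000 cells per well and rested 5 hr before compound pinning from DMSO stocks. Following a 16-hr treatment at 37 C, a fluorogenic live-cell substrate (CellTiter-Fluor) reports viability after 1 hr.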
% is scaled to controls: 0 for no effect and ±100 for the full control effect.

Chain of Nuclear receptor subfamily 1 group I member 2 (Homo sapiens) (O75469 whole entry, looked up): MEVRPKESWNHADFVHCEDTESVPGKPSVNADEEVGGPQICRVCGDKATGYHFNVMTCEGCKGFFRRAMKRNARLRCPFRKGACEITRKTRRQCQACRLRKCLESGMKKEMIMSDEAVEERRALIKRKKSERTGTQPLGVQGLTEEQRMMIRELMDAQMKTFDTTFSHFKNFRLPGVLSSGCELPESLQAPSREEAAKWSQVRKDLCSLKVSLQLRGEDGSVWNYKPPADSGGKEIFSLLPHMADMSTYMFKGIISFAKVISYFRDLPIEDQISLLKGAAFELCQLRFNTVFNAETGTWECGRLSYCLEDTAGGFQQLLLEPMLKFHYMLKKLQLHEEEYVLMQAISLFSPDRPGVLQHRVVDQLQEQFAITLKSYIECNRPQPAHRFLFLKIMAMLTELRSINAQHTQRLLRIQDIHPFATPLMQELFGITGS
Chain of Cytochrome P450 2C19 (Homo sapiens) (P33261 whole entry, looked up): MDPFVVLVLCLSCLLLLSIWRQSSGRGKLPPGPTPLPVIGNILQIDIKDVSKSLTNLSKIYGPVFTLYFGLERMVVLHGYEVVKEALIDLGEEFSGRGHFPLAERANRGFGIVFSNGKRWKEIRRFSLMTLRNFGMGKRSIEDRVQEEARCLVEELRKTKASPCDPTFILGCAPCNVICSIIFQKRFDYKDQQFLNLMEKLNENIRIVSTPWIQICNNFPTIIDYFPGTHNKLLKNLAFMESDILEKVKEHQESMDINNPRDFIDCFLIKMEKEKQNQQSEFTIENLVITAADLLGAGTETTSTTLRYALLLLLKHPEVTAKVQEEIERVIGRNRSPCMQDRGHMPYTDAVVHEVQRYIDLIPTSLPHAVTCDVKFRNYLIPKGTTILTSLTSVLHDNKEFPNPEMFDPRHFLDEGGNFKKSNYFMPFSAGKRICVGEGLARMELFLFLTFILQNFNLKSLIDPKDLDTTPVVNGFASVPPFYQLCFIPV
Chain of Nuclear receptor subfamily 1 group I member 2 (Rattus norvegicus) (Q9R1A7 whole entry, looked up): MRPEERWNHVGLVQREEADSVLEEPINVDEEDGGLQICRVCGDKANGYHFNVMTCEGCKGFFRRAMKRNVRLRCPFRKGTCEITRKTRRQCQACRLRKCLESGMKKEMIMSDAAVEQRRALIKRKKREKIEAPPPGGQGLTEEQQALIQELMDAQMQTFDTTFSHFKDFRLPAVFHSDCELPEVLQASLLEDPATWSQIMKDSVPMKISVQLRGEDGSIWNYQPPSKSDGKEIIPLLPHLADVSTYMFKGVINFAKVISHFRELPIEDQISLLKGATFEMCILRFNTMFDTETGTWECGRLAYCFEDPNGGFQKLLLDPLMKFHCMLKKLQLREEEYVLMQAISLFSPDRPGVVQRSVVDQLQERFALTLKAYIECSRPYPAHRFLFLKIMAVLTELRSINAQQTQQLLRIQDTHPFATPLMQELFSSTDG
Chain of Cytochrome P450 2D6 (Homo sapiens) (P10635 whole entry, looked up): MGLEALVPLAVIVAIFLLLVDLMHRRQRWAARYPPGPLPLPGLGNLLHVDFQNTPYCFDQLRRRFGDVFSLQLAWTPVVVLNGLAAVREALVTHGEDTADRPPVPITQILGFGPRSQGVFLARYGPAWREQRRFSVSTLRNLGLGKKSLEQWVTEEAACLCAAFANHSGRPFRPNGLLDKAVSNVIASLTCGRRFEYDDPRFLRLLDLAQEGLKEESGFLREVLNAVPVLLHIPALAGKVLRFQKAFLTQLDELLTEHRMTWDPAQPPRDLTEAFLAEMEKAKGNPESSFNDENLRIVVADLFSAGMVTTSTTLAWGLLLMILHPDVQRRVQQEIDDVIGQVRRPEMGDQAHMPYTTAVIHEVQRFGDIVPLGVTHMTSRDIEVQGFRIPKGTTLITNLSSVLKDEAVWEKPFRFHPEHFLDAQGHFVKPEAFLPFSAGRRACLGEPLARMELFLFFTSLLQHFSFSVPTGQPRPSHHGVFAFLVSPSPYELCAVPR

With `NC(=O)c1cccnc1`, the Potency entry in test [1], in test [2], in test [3], in test [4], in test [6] and in [8] was “inactive” in each case. Moreover, the max activation in test [5] is -0.433% (inactive). Further, the outcome in test [7] was inactive. Further, the Potency in test [9] was 49.3 µM (active) and inactive.

Regarding `O=C(Nc1ncc([N+](=O)[O-])s1)c1cccs1`, the Potency result in [1], in [3] and in [6] was “inactive” each time. The Potency is 26.6 µM (active) in test [2], 531 nM (active) in [4], 12.3 µM (active) in test [8] and 8.71 µM (active) in [9].

For `O=C1NS(=O)(=O)c2ccccc21`, the Potency result in test [1], in test [2], in [3] and in [10] was “inactive” throughout. Besides, the max activation in test [5] is -1.81% (inactive).

In the case of `CCCCOC(=O)c1ccc(O)cc1`, the Potency entry in test [1], in [3], in [10] and in [8] was “inactive” each time. The Potency in test [2] was 31 µM (active) and inactive; in test [4], 69.4 µM (active) and inactive; in [9], 28.6 µM (active) and 35.6 µM (active) and 15.5 µM (active).

Turning to `O=C(O)c1ccccc1`, the Potency result in [1], in test [2], in [3], in test [10] and in test [4] was “inactive” each time. Also, the Potency in [8] is 37.4 µM (active) and inactive; in [9], 33.3 µM (active) and 3.47 µM (active) and inactive.

With `O=C(O)CC(O)C(=O)O` (stereo not given), the Potency entry in test [1], in test [2], in [3], in test [4] and in [8] was “inactive” throughout. Moreover, the max activation in [5] is -2.6% (inactive). The call in test [7] was inactive.

Turning to `Nc1c(N=Nc2ccc(-c3ccc(N=Nc4cc(S(=O)(=O)O)c5ccccc5c4N)cc3)cc2)cc(S(=O)(=O)O)c2ccccc12`, the Potency entry in test [1], in test [3] and in [4] was “inactive” each time. Further, the Potency in test [2] is 12.2 µM (active); in test [6] it was 22.4 µM (active); in test [8] it was 35.6 µM (active); in test [9], 71 µM (active). In addition, in [5], the max activation is -6.72% (inactive). In addition, the call in test [7] was inactive.

In the case of `CCc1nc(N)nc(N)c1-c1ccc(Cl)cc1`, the Potency result in test [1], in [2], in [3], in test [10] and in test [9] was “inactive” throughout. Besides, the Potency is 62100 nM (active) in test [4]; 9.07 µM (active) and 15.9 µM (active) and 13.8 µM (active) in test [8].

With `O=C1OC2(c3ccccc31)c1cc(Br)c(O)c(Br)c1Oc1c2cc(Br)c(O)c1Br`, the Potency result in test [1], in test [3], in test [4], in test [6] and in test [8] was “inactive” in each case. Moreover, the Potency in [2] was 6.2 µM (active) and 22.3 µM (active) and 11.9 µM (active); in test [9], 20.3 µM (active) and inactive. Further, the max activation in [5] is -7.26% (inactive). Also, in test [7], the compound was called inactive.

For the compound `CC1(C)S[C@@H]2[C@H](NC(=O)[C@H](N)c3ccccc3)C(=O)N2[C@H]1C(=O)O`, the Potency result in test [1], in [2], in [3], in test [10], in test [4] and in [9] was “inactive” each time. In addition, in test [8], the Potency is 44.5 µM (active) and inactive.

In the case of `C=CCc1ccc(O)c(OC)c1`, the Potency entry in test [1], in test [2], in [3], in test [4] and in test [6] was “inactive” each time. Besides, the max activation in [5] was -1.79% (inactive). Further, in test [7], the result was inactive. Besides, the Potency in test [8] is 9.97 µM (active) and inactive; in test [9], 39.7 µM (active) and 56.4 µM (active) and inactive.

For the compound `O=C1c2c(O)cccc2Cc2cccc(O)c21`, the Potency entry in test [1], in test [2], in test [3], in test [4], in [6] and in [8] was “inactive” each time. Besides, in [9], the Potency result was “inactive”. In addition, the max activation in test [5] is -3.04% (inactive). The result in [7] was inactive.

As for `NS(=O)(=O)c1cc2c(cc1Cl)NCNS2(=O)=O`, the Potency entry in test [1], in test [2], in test [3], in [10], in [4] and in test [8] was “inactive” each time. Also, in [9], the Potency was 62.3 µM (active) and inactive.

Consider `O=S1(=O)OC(c2ccc(O)cc2)(c2ccc(O)cc2)c2ccccc21`, for which the Potency entry in test [1], in test [3], in test [4], in test [6] and in test [8] was “inactive” each time. The Potency in test [2] was 30.6 µM (active) and 13.3 µM (active); in test [9], “inactive and 50.2 µM (active)”. Also, in [5], the max activation is 1.08% (inactive). Also, the outcome in [7] was inactive.

As for `C=C(C)C(=O)OCC(C)O` (stereo not given), the Potency entry in test [1], in [2], in test [3], in test [10], in [4] and in [8] was “inactive” throughout. Also, the Potency result in test [9] is “inactive”.

Consider `COc1ccc2cc(S(=O)(=O)N[C@H](CC(=O)N[C@H](Cc3ccc(CN4[C@H](C)CCC[C@@H]4C)cc3)C(=O)N(C)C(C)C)c3ccc4c(c3)OCO4)ccc2c1`, for which the Potency was 57.9 µM (active) in test [1], 51.6 µM (active) in test [2] and 0.169 µM (active) in [8]. The Potency entry in test [3] and in test [4] was “inactive” throughout.

`Cc1c(C(=O)O)c(O)cc2c1C(=O)c1c(O)c([C@@H]3O[C@H](CO)[C@@H](O)[C@H](O)[C@H]3O)c(O)c(O)c1C2=O`: the Potency result in test [1], in test [3], in [4] and in [6] was “inactive” throughout. For the same compound, the Potency in [2] was 33.5 µM (active) and 27.3 µM (active) and 23.7 µM (active); in test [8], 31 µM (active) and 39.9 µM (active); in test [9], 39 µM (active). Also, in test [5], the max activation was -3.66% (inactive). The call in test [7] was inactive.

In the case of `CC(O)(P(=O)(O)O)P(=O)(O)O`, the Potency result in [1], in test [2], in test [3], in test [4], in test [6] and in test [8] was “inactive” throughout. Further, in test [9], the Potency result was “inactive”. Moreover, the max activation in test [5] was -1.65% (inactive). Moreover, the compound was classed as inactive in test [7].

Consider `Cc1cccc(C)c1`, for which the Potency entry in [1], in [2], in test [3] and in [4] was “inactive” in each case. Also, the Potency result in test [8] is “inactive and 21.8 µM (active)”; in test [9], 68.6 µM (active) and inactive.

As for `Cc1cc(C)nc(NS(=O)(=O)c2ccc(N)cc2)n1`, the Potency entry in [1], in test [2], in test [3], in [4] and in test [8] was “inactive” in each case. In addition, in [9], the Potency is 80.6 µM (active) and inactive.
